Screening data deposited in PubChem BioAssay by several laboratories.
APOBEC3G inh: blocks human APOBEC3G single-stranded DNA deamination; recombinant A3G, ssDNA deamination FAM/TAMRA fluorescence; inhibition, % at 20 µM; 330,000 compounds, 0.28% hits; AID 493012;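 active = inhibition of at least 40% at 20 µM, with no more than 30% in the related APOBEC3A deaminase screen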;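 also: plate controls were DMSO wells with A3G for no effect and wells lacking A3G enzyme for full effect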
Target sequence (Q9HC16 whole entry, looked up): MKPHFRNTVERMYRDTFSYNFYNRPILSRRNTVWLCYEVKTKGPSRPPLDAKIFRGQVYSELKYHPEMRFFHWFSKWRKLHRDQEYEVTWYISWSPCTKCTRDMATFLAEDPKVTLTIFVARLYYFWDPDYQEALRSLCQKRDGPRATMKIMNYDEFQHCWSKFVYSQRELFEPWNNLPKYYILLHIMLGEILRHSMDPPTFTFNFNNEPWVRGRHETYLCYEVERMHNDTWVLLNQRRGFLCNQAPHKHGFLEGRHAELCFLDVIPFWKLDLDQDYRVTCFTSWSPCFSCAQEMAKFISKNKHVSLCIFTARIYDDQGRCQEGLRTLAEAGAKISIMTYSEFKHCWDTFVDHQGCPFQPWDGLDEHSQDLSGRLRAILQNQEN
NALP1 inh: NALP1 inhibition; inhibition, % at 10 µM; S. cerevisiae NALP1/ASC/caspase-1 growth, X-gal OD620, 72 h; 280,000 compounds, 0.61% hits; in the data active = inhibition mostly above about 24%, no sharp cut-off; inactive = mostly below about 32%
PolyA inh: yeast polyadenylation inhibition; activity score, % at 12 µM; S. cerevisiae SKY197-pL101 polyadenylation reporter, beta-gal luminescence; efflux-impaired pdr1/pdr3 knockout yeast; score 100 = 6 SD above DMSO; 300,000 compounds, 0.02% hits;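 active = lowest replicate activity score at least 50, where 100 means six control SD above control mean; inconclusive = lowest score under 50 but half or more replicates reach 50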;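 also: yeast exposed to compound for 9 h at 30 °C; higher score means more reporter readthrough which indicates perturbed polyadenylation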
APOBEC3A inh: blocks human APOBEC3A ssDNA deamination; inhibition, % at 20 µM; recombinant A3A, FAM/TAMRA ssDNA deamination fluorescence; 330,000 compounds, 0.41% hits;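 active = at least 40% inhibition at 20 µM here, with at most 30% in a related deaminase screen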;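 also: plate controls were A3A with DMSO for no effect and wells lacking A3A enzyme for full effect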
Target sequence (P31941 whole entry, looked up): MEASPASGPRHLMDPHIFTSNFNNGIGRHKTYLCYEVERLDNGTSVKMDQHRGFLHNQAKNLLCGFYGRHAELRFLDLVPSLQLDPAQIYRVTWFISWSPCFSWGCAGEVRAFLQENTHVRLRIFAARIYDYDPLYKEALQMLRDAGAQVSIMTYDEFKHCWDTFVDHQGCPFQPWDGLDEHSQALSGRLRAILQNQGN
APOBEC3G confirm: APOBEC3G (human) deaminase inhibition, confirmed. shares compounds with APOBEC3G inh. 890 compounds, 72% hits. recombinant A3G ssDNA deaminase, UDG/FAM-TAMRA fluorescence. inhibition, % at 20 µM;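 active = inhibition reaching a set limit in any replicate at 20 µM, the limit being 80% of the first screen's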
UDG ctr A3G: inhibits E. coli UDG, flagging false APOBEC3G inhibitors | shares compounds with APOBEC3G inh | UDG counterscreen, FAM/TAMRA oligo fluorescence | inhibition, % at 20 µM | 710 tested, under 10 active | AID 504715;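 active = compounds giving 40% or more inhibition at 20 µM in any one of the three replicates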;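 also: plate controls were DMSO wells with UDG and oligo for no effect and DMSO wells lacking both for full effect; inhibitors lower the FAM signal released by uracil excision and alkaline cleavage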
* = called active by the depositor; ? = inconclusive; . = no result given; + = active, no number. Most compounds without a hit are left out; they make up all but 1.2% or so of the library.

SMILES	APOBEC3G inh	NALP1 inh	PolyA inh	APOBEC3A inh	APOBEC3G confirm	UDG ctr A3G
O=C1c2cccc3cccc(c23)C(=O)N1CCCN1CCN(c2ccc(F)cc2)CC1	0	-7	-2	3	.	.
CCN(C(=O)COC(=O)CSc1ccc(F)cc1)c1c(N)n(Cc2ccccc2)c(=O)[nH]c1=O	-8	.	.	-5	.	.
O=C(COC(=O)c1cc2c(s1)CCCC2)Nc1ccc(Cl)cn1	-1	36	0	-1	.	.
CC(/C=N/n1c(-c2cccnc2)n[nH]c1=S)=C\c1ccco1	71*	.	-6	15	70*	-2
O=[N+]([O-])c1ccc(C2CN=C(Nc3ccccc3)S2)cc1 (stereo not given)	-7	2	1	-2	.	.
S=c1[nH]nc(-c2cc(-c3ccccc3)n[nH]2)n1/N=C/c1cccc(Cl)c1	53*	4	-19	-7	7	8
COc1ccc(/C=N/n2c(-c3n[nH]c4c3CCC4)n[nH]c2=S)c(OC)c1OC	49*	-25	22	-5	82*	-3
Cc1ccc(/C=N/NC(=O)CNC(=O)c2cccs2)o1	-3	-5	0	-1	.	.
O=C(Cc1c(F)cccc1Cl)Nc1cc(S(=O)(=O)N2CCCCC2)ccc1N1CCOCC1	3	13	8	3	.	.
COc1ccc(C(CC(=O)N2CCCC2)c2c(OC)cc(OC)c3ccc(=O)oc23)cc1 (stereo not given)	-3	10	-8	7	.	.
CC(C)CCn1c(=O)c2ccccc2n2c(=S)[nH]nc12	46*	-19	10	-5	86*	-4
Cc1c(N2C(=O)/C(=C\c3ccccc3O)SC2=S)c(=O)n(-c2ccccc2)n1C	56*	24	-11	-2	75*	-1
CCCNC(=O)NS(=O)(=O)c1ccc(Cl)cc1	2	17	-22	1	.	.
Cn1cnc([N+](=O)[O-])c1NC(C)(C)C	-5	31	-20	-4	.	.
CCN1CCN(c2ccc(S(=O)(=O)N3CCOCC3)cc2NC(=O)c2ccc(C)c(C)c2)CC1	-6	.	-31	24	.	.
S=c1[nH]ncn1/N=C/c1ccc(Br)cc1	44*	14	-17	-5	100*	-1
COCCn1c(SCC(=O)NNC(=O)c2ccccc2)nc2ccccc21	-6	.	.	-1	.	.
Cc1c(C=O)c2cc(OCc3ccccc3)ccc2n1C	-9	-13	1	-7	.	.
CCn1nc(C)c(CNC(=O)C2CCC(=O)N(CCc3ccc(Cl)cc3)C2)c1C (stereo not given)	44*	-31	-7	6	-1	.
CCn1c(CSc2nc3ccccc3s2)n[nH]c1=S	47*	3	3	0	59*	-3
CCOC(=O)[C@H]1[C@H]2COc3cc(OC)ccc3[C@@H]2N2C(=O)c3cc(F)c(F)cc3NC(=O)[C@@]12C	-10	.	.	-1	.	.
Clc1ccc2c(N/N=C/c3cccnc3)ccnc2c1	3	8	-7	3	.	.
Cc1ccc(CN2CCN(Cc3cnc(C)s3)CC2CCO)o1 (stereo not given)	-5	16	31	2	.	.
CCOC(=O)C1=C(C)N(c2ccccc2)C(=O)/C1=C\c1ccc(O)c(OC)c1	66*	.	7	5	3	.
COc1ccc(N2C(=O)N(Cc3ccc(C)cc3)c3ccccc3S2(=O)=O)cc1	47*	0	-3	5	-1	.
SMILES	APOBEC3G inh	NALP1 inh	PolyA inh	APOBEC3A inh	APOBEC3G confirm	UDG ctr A3G
COc1ccc(OC)c(C2CC(=O)N3CN(c4ccccc4F)CSC3=C2C#N)c1 (stereo not given)	67*	8	7	-1	21	-3
CS(=O)(=O)C1=NN2C(=N)/C(=C\c3ccc(OC(=O)c4ccco4)cc3)C(=O)N=C2S1	62*	6	24	0	-1	-6
CC(C)(O)C1Cc2cc(/C=C/C(=O)O)c(O)cc2O1 (stereo not given)	82*	-26	-2	0	94*	-2
Cc1ccc(N(C(=O)c2csnn2)C(C(=O)NC(C)(C)C)c2cccs2)cc1 (stereo not given)	6	16	-19	-1	.	.
COc1cc(CNCCO)cc(Br)c1OCc1ccccc1Cl	1	25	11	2	.	.
C[C@H](CO)N1C[C@H](C)[C@@H](CN(C)Cc2ccncc2)Oc2c(NC(=O)C3CC3)cccc2C1=O	-9	.	.	-4	.	.
NS(=O)(=O)c1ccc(O)c(NC(=O)c2ccc([N+](=O)[O-])o2)c1	64*	10	-7	8	28*	-13
COC(=O)c1c(N2C(=O)CC(Sc3ccccc3C(=O)O)C2=O)sc2c1CCCC2 (stereo not given)	-4	-2	-36	1	.	.
COC(=O)C1=C(C)N(Cc2ccccc2)C(=NCCN2CCOCC2)N[C@H]1CCc1ccccc1	6	.	.	36	.	.
CC(C)Oc1ccc2c(=O)c(-c3ccccc3)coc2c1	-3	49	1	-2	.	.
c1ccc(SSc2ccccn2)nc1	64*	.	2	-4	88*	-4
CCN(CC)c1ccc(NC(=O)c2ccccn2)cc1S(=O)(=O)Nc1ccccc1OC	56*	.	.	3	51*	-3
COc1ccccc1-c1cc(C(F)(F)F)n2ncc(C(=O)N3CCc4ccccc4C3)c2n1	-7	-4	-16	0	.	.
COCCN(C(=O)COC(=O)c1cccs1)c1c(N)n(Cc2ccccc2)c(=O)[nH]c1=O	-4	7	2	2	.	.
O=C(NC(=S)N1CCN(c2nc(-c3ccccc3)cs2)CC1)c1cccnc1	-11	26	-3	-3	.	.
CCCc1cc(=O)oc2cc(C)cc(OCc3nn[nH]n3)c12	-6	14	1	-4	.	.
CCOC(=O)C1CCCN(C(=O)Cn2sc3nc(C)cc(C)c3c2=O)C1 (stereo not given)	50*	15	1	-5	78*	-4
Cc1cc(-c2csc(N)n2)c(C)n1C	44*	-8	5	7	17*	-3
COc1cc(SSc2cc(OC)cc([N+](=O)[O-])c2N)c(N)c([N+](=O)[O-])c1	42*	0	-14	-2	79*	10
CCOc1ccc(NC(=O)COc2ccc(C(=O)NCC3CCCO3)cc2OC)cc1 (stereo not given)	-4	.	.	-4	.	.
Cc1ccc(-n2nc(C)c3c(C)c(CCC(=O)O)c(C)nc32)cc1	-1	4	2	-1	.	.
CCCC(C)c1nnc(NC(=O)CCS(=O)(=O)c2ccccc2)s1 (stereo not given)	66*	-30	6	13	56*	-4
CC(/C=N/n1c(-c2n[nH]c3c2CCC3)n[nH]c1=S)=C\c1ccco1	55*	-37	-12	15	68*	-3
CN=c1nc(-c2ccccc2)n(-c2ccccc2)s1	79*	.	.	-2	96*	-3
COc1ccc(N2C(=O)CC(Sc3ncn[nH]3)C2=O)c(OC)c1 (stereo not given)	46*	34	13	-5	+	-2
CC(C)OC(=O)CSc1nnc(-c2ccc(C(C)(C)C)cc2)n1N	42*	25	-1	3	28	.
N#Cc1ccc(NC(=O)Cn2cnc(S(=O)(=O)N3CCOCC3)c2)cc1	7	10	-17	2	.	.
